A selection: hits, their analogues and other compounds. The true share with any hit is near 2.2%.
rat GALR2 ag: agonists of rat galanin receptor 2 (GALR2) | cell-based GALR2 agonist screen | 16,000 compounds, 0.5% hits | activation, % at 10 µM | Galanin receptor type 2 (Rattus norvegicus), O08726; in the data active = activation above about 15%
S1P1 ag: activates the human S1P1 receptor | AID 1044, 2008 | activation, % at 4.5 µM | 16,000 compounds, 1.5% hits | S1P1 agonist cell-based reporter assay | Sphingosine 1-phosphate receptor 1 (Homo sapiens), P21453; in the data active = activation above about 80%
Target sequence (P21453 whole entry, looked up): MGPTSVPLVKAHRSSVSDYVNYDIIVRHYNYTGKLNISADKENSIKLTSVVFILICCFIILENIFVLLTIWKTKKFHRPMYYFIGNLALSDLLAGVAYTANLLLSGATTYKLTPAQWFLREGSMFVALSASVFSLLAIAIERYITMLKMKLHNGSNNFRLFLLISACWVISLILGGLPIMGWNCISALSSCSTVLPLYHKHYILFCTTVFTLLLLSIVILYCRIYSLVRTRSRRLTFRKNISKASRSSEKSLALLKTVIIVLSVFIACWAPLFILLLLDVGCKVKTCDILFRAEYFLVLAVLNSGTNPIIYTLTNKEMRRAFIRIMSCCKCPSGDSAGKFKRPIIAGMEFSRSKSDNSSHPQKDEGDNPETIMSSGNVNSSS
NOTCH ag: agonists of NOTCH signaling | AID 434982, 2010 | activation, % at 2.5 µM | NOTCH signaling luciferase reporter cells, luminescence | 15,000 compounds, 0.4% hits; in the data active = activation above about 2.2%
Active calls of the source: *; . = not tested or not shown.

SMILES | rat GALR2 ag | S1P1 ag | NOTCH ag
CCCS(=O)(=O)/C(C#N)=N/Nc1cc(C(F)(F)F)cc(C(F)(F)F)c1 | -8.1 | 117.5* | -0.4
CCn1nc(C)cc1C(=O)O | -1.5 | -17.9 | -0.3
CSC(=CC(=O)c1ccc(Cl)cc1)SC | -3.6 | 6.7 | 0.5
CC1CC(NC(=S)NCCO)CC(C)(C)C1 (stereo unspecified) | -5.2 | 1.1 | 1.4
Nc1cnc(Sc2ccccc2)c(C(F)(F)F)c1 | -4.2 | -15.0 | -0.3
NC(=O)N/N=C/c1ccc(-c2cc(C(F)(F)F)cc(C(F)(F)F)c2)s1 | -6.2 | 97.5* | -0.4
N#CC(C#N)=NNc1ccc2c(c1)OCCO2 | -12.3 | 94.1* | 0.0
COc1ccc(OC)c(C(=O)c2ccc(NC(=O)c3ccc(Cl)c(Cl)c3)cc2)c1 | -12.4 | -23.4 | .
CCCS(=O)(=O)c1cscc1NC(=O)Nc1c(-c2c(Cl)cccc2Cl)noc1C | -7.3 | -0.4 | -0.5
C#CCOC(=O)Nc1cnc(Sc2ccccc2)c(C(F)(F)F)c1 | -7.8 | 11.5 | -0.1
O=C1c2ccccc2C(=O)N1/N=C/c1ccc([N+](=O)[O-])s1 | -3.7 | 2.3 | 0.8
CC1(C)CC(=O)c2c(SCCOC(=O)c3ccccc3Cl)sc(C#N)c2C1 | -5.0 | 97.3* | -0.4
N/C(=N/OC(=O)Nc1cccc(C(F)(F)F)c1)C1COc2ccccc2O1 (stereo unspecified) | -6.0 | -0.8 | 2.4*
COc1ccc(CCNC(C#N)c2cc(Br)ccc2O)cc1OC (stereo unspecified) | -0.3 | 18.0 | -0.5
O=S(=O)(NCCc1ccccn1)c1ccc(-c2ccon2)s1 | -8.1 | 11.4 | -0.3
Cn1c2c(c(=O)n3ncnc13)CCCC2 | 0.9 | 91.5* | -0.5
Cc1onc(-c2ccccc2)c1NC(=O)N1CCN(C2c3ccccc3-c3ccccc32)CC1 | -5.7 | -1.8 | -0.1
Cc1ccc(Cn2nc(C(=O)O/N=C(\N)c3ccccc3)cc2C)cc1 | -8.7 | 100.4* | -0.2
N#C/C(=N\Nc1ccccc1Cl)S(=O)(=O)c1ccc(Cl)cc1 | -12.3 | 111.5* | 0.5
Cn1c(SCC(=O)N/N=C/c2cccnc2)nnc1-c1ccncc1 | -7.1 | -8.7 | -0.3
CNc1ccc(Cl)cc1C(=O)NC1CC(C)CC(C)(C)C1 (stereo unspecified) | 5.3 | -5.0 | 2.6*
COc1ccc(/C=C(\C#N)C(=O)c2cc(C(C)(C)C)on2)cc1 | 21.4* | -9.2 | -0.5
CC1(C)CC(=O)c2c(SCCOC(=O)Nc3ccc(OC(F)(F)F)cc3)sc(C#N)c2C1 | -10.5 | -19.4 | 1.0
O=C(c1cnn(-c2ccc(Cl)cc2)c1C(F)(F)F)N1CCN(c2ncnc3ccsc23)CC1 | -5.9 | 97.3* | -2.3
N#CC(C#N)=Cc1ccc(-c2cc(C(F)(F)F)cc(C(F)(F)F)c2)s1 | 5.3 | 11.1 | 0.4
SMILES | rat GALR2 ag | S1P1 ag | NOTCH ag
O=C(/C(=C\c1cccs1)c1ccsc1)N1CCOCC1 | -5.3 | -4.0 | -1.2
CCOC(=O)/C(C#N)=C/Nc1cccnc1Oc1ccc(C)c2c1CCC2 | 27.3* | -6.2 | -1.2
Nc1cnc(Oc2c(Cl)cccc2Cl)c(C(F)(F)F)c1 | -4.9 | 86.2* | -0.5
Cc1c(C#N)c(Sc2ccccc2NC(=O)c2cccs2)nc2ccccc12 | -5.1 | 2.1 | -0.5
O=C(Cn1c2c(c(=O)n3ncnc13)CCC2)N/N=C/c1cccs1 | -6.0 | -8.1 | 0.1
Cc1ccc2nc(-c3ccc(N=Cc4c(O)ccc5ccccc45)cc3)sc2c1 | 6.6 | 0.4 | -0.1
C#CCOC(=O)Nc1cnc(Oc2c(Cl)cccc2Cl)c(C(F)(F)F)c1 | -9.9 | 98.6* | -0.4
CCN(CC)c1ccc(C#N)cc1 | -8.6 | -2.6 | 0.1
Cc1ccc(/C(=C/C=C(C#N)C#N)N2CCN(c3ccc(Cl)c(Cl)c3)CC2)cc1 | -0.9 | 1.9 | -0.2
COC(=O)C1=CN2c3ccccc3SC2(C(=O)OC)C(C(=O)OC)=C1C(=O)OC (stereo unspecified) | -5.5 | 99.0* | -0.2
Oc1ccc(Cl)cc1C=NCc1cccs1 | 8.6 | -4.2 | 0.5
O=c1c2ccccc2c(=O)n2n1CC=CC2 | -8.3 | -5.6 | 0.1
Cn1c(-c2cc(C(C)(C)C)nn2Cc2ccc(F)cc2)n[nH]c1=S | -5.7 | -3.9 | 0.6
CCN(CC)c1ccc(/C=C/c2ccc([N+](=O)[O-])cc2C#N)cc1 | -12.5 | 104.0* | -0.1
COC(=O)COC(=O)c1ccccc1[N+](=O)[O-] | 0.4 | 0.4 | 0.6
N#C/C(=C\c1cccs1)C(=O)N1CCOCC1 | -7.3 | 99.5* | .
COC(=O)C1=C(Nc2cccc(-c3nn(C)cc3Br)c2)CSC1 | -1.5 | 14.8 | -0.1
O=S(=O)(Cc1ccc(Cl)cc1)NCc1csc(-c2cccs2)n1 | -2.8 | 0.8 | -0.3
COC(=O)c1cnc(Sc2ccc(Cl)cc2)nc1C(F)(F)F | 0.0 | 15.2 | -1.2
Cc1cc(C(=O)NNC(=S)NCc2ccccc2)ccc1[N+](=O)[O-] | -5.1 | -12.2 | -0.1
COc1cc2c(cc1OC)CC(=O)OC2 | -4.9 | 80.7* | -0.8
CC(=O)Nc1ccc(F)cc1NC=C(C#N)C#N | -4.2 | 0.8 | 0.1
COc1cc2c(c(OC)c1OC)Cc1cc(OC)c(OC)c(OC)c1C2 | -6.5 | 0.3 | -0.4
O=c1c(=NO)c(=O)c2ccccc12 | -8.4 | 1.9 | 2.3*
CSC(=CC(=O)c1ccncc1)SC | -6.4 | -4.9 | 3.5*
SMILES | rat GALR2 ag | S1P1 ag | NOTCH ag
CCOC(=O)C1CCN(C(=O)Nc2c(-c3ccccc3)noc2C)CC1 | -9.8 | -6.4 | 2.7*
O=C(Nc1ccc(C2SCCS2)cc1)c1ccc(Cl)cc1Cl | -2.6 | 7.6 | -0.6
N#C/C(=N\O)S(=O)(=O)c1ccccc1 | 3.4 | 0.8 | 0.2
Cc1ccc(N/C=C(\C#N)C(=O)c2cc(C(C)(C)C)on2)cc1 | -5.7 | -13.7 | -0.7
CSc1ccc(C(F)(F)F)cc1NC=C(C#N)C#N | -9.0 | 89.5* | -0.3
COc1cc(-c2cc3c(c(N)c2C#N)c(=O)oc2ccccc23)cc(OC)c1OC | -3.8 | -2.5 | -5.3
CCOC(=O)c1csc(-c2ccc(C3SCCS3)cc2)n1 | -1.0 | 5.7 | -0.1
Clc1ccc(-n2nnnc2-c2cnoc2-c2cccs2)cc1 | -1.1 | -14.1 | -0.1
CN(C)/C=N/NC(=O)c1cc(Cl)c(OCc2ccc(F)cc2)c(Cl)c1 | -4.2 | 1.2 | -5.7
COc1cccc(-c2csc(NNC(=O)c3ccncc3)n2)c1 | -0.9 | 11.1 | -0.5
O=C(NC(=S)Nc1ccc2c(c1)OCCO2)c1ccccc1 | -2.7 | 6.4 | 0.0
COc1ccc(OCC(O)CNC(=O)c2scc(S(=O)(=O)c3ccc(Cl)cc3)c2C)cc1 (stereo unspecified) | -7.2 | 10.3 | -0.5
Cn1nc(C(C)(C)C)cc1C(=O)O/N=C(\N)c1ccccc1 | -1.4 | 72.0 | -0.1
COC(=O)c1ccccc1-n1cccc1C(=O)OC | -3.1 | -1.0 | 0.1
CCOC(=O)c1cnc(SCc2ccc(Cl)cc2)nc1C(F)(F)F | -7.5 | 80.6* | -0.6
COc1ccc(C(CC(N)=O)CC(=O)O)cc1 (stereo unspecified) | -4.9 | -8.7 | -0.1
CSc1nc(C=Nc2ccc(Cl)cc2Cl)ccc1C#N | 6.2 | 15.5 | 0.1
O=C(CC1SC(Cc2ccccc2Cl)=NC1=O)Nc1ccccc1 (stereo unspecified) | -8.3 | 7.9 | 0.5
NNC(=O)c1cnn(-c2ccc(Cl)cc2)c1C(F)(F)F | -0.8 | -21.9 | -0.5
CCCS(=O)(=O)/C(C#N)=C/c1cc(C(F)(F)F)cc(C(F)(F)F)c1 | -2.9 | -3.0 | -0.6

Screening results: PubChem, The Scripps Research Institute Molecular Screening Center
